Reference: the supplement of paper PMC10515830
Structures can show the parent of a compound that is named as a salt.

Test system: Danio rerio larvae (5 dpf)
Experiment: difference in excitability vs DMSO (percentage points); higher = more excitable than DMSO
Conditions: 10 µM; exposure time 6 h
Outline: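 Wild-type 5 dpf zebrafish larvae in 96-well plates were given 100 µL egg water containing library compound at 10 µM final for 6 h. After 3 h of exposure, plates at 28.5 ℃ were photographed every 6 s during a 3-h programme of moving lines and 100 ms, 400Hz tones. Z-LaP Tracker (a DeepLabCut model) quantified each behaviour, averaged over 48 larvae per compound. Values are the compound mean minus the DMSO-vehicle control, in percentage points.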

Point of comparison: `CC(C)NCC(O)c1ccc(NS(C)(=O)=O)cc1` (configuration not stated) [Sotalol (hydrochloride)], difference in excitability -4.39. Against it:
- CO[C@H]1C[C@@H]2CC[C@@H](C)[C@@](O)(O2)C(=O)C(=O)N2CCCC[C@H]2C(=O)O[C@H]([C@H](C)C[C@@H]2CC[C@@H](O)[C@H](OC)C2)CC(=O)[C@H](C)/C=C(\C)[C@@H](O)[C@@H](OC)C(=O)[C@H](C)C[C@H](C)/C=C/C=C/C=C/1C [Rapamycin] — higher, 5.81
- CC(C(=O)O)c1cccc(C(=O)c2ccccc2)c1 (racemic) [(±)-Ketoprofen] — higher, 0.309
- CC(=O)O[C@H]1Cc2ccccc2N(C(N)=O)c2ccccc21 [Eslicarbazepine Acetate] — higher, -1.41
- CCN[C@H]1C[C@H](C)S(=O)(=O)c2sc(S(N)(=O)=O)cc21 [Dorzolamide (hydrochloride)] — lower, -4.82
- O=C(C1CCCCC1)N1CC(=O)N2CCc3ccccc3C2C1 (configuration not stated) [Praziquantel] — higher, 27.3
- CC(=O)NO [Acetohydroxamic Acid] — higher, 12
- OC(c1cc(C(F)(F)F)nc2c(C(F)(F)F)cccc12)C1CCCCN1 (configuration not stated) [Mefloquine (hydrochloride)] — higher, 20.8
- CC(C)NCC(O)COc1ccc(CC(N)=O)cc1 (racemic) [(±)-Atenolol] — higher, 3.98
- C[C@@H]1NC(=O)[C@@H](N)CNC(=O)[C@H](C2CCNC(=N)N2)NC(=O)/C(=C/NC(N)=O)NC(=O)[C@H](CNC(=O)CC(N)CCCN)NC1=O.N=C1NCC[C@H]([C@@H]2NC(=O)/C(=C/NC(N)=O)NC(=O)[C@H](CNC(=O)C[C@@H](N)CCCN)NC(=O)[C@H](CO)NC(=O)[C@@H](N)CNC2=O)N1 [Capreomycin (sulfate)] — higher, 19.5
- CC(C)(C(=O)O)c1ccc(C(O)CCCN2CCC(C(O)(c3ccccc3)c3ccccc3)CC2)cc1 (configuration not stated) [Fexofenadine (hydrochloride)] — higher, 4.09
- CCCCC[C@H](O)/C=C/[C@@H]1[C@H]2C/C(=C/CCCC(=O)O)O[C@H]2C[C@H]1O [Prostaglandin I2 (sodium salt)] — higher, 0.101
- O=P(O)(O)C(O)(Cn1ccnc1)P(=O)(O)O [Zoledronic Acid (hydrate)] — higher, -0.91
- Cc1ccc(O)c([C@H](CCN(C(C)C)C(C)C)c2ccccc2)c1 [Tolterodine (tartrate)] — higher, 11.1
- O=C(O)C1(C(=O)O)CCC1.[NH2-].[NH2-].[Pt+2] [Carboplatin] — higher, -3.06
- Nc1nc(NC2CC2)c2ncn([C@H]3C=C[C@@H](CO)C3)c2n1 [Abacavir (sulfate)] — higher, -1.01
- CC(=O)N(O)CCCCCNC(=O)CCC(=O)N(O)CCCCCNC(=O)CCC(=O)N(O)CCCCCN [Deferoxamine (mesylate)] — higher, 4.87
- CCNC(=O)[C@@H]1CCCN1C(=O)[C@H](CCCNC(=N)N)NC(=O)[C@H](CC(C)C)NC(=O)[C@@H](CC(C)C)NC(=O)[C@H](Cc1ccc(O)cc1)NC(=O)[C@H](CO)NC(=O)[C@H](Cc1c[nH]c2ccccc12)NC(=O)[C@H](Cc1c[nH]cn1)NC(=O)[C@@H]1CCC(=O)N1 [Leuprorelin (acetate)] — higher, 16.2
- COc1cc2ncnc(Nc3ccc(F)c(Cl)c3)c2cc1NC(=O)/C=C/CN1CCCCC1 — higher, 16.4
- COCCCC/C(=N\OCCN)c1ccc(C(F)(F)F)cc1 [Fluvoxamine (maleate)] — higher, 13.2
- CC(C)N(CCCCOCC(=O)NS(C)(=O)=O)c1cnc(-c2ccccc2)c(-c2ccccc2)n1 — higher, 11.4
- CC[C@H]1OC(=O)[C@H](C)[C@@H](O[C@H]2C[C@@](C)(OC)[C@@H](O)[C@H](C)O2)[C@H](C)[C@@H](O[C@@H]2O[C@H](C)C[C@H](N(C)C)[C@H]2O)[C@](C)(O)C[C@@H](C)C(=O)[C@H](C)[C@@H](O)[C@]1(C)O [Erythromycin] — higher, 4.99
- N[C@H](C(=O)O)[C@H](O)c1ccc(O)c(O)c1 [Droxidopa] — higher, 0.975
- Oc1ncnc2[nH]ncc12 [Allopurinol] — higher, 0.512
- Clc1ccc(CCC(Cn2ccnc2)Sc2c(Cl)cccc2Cl)cc1 (configuration not stated) [Butoconazole (nitrate)] — higher, 9.05
- CNC(=C[N+](=O)[O-])NCCSCc1csc(CN(C)C)n1 [Nizatidine] — higher, -3.87
- CC(=O)OCC(=O)[C@@]12N=C(C)O[C@@H]1C[C@H]1[C@@H]3CCC4=CC(=O)C=C[C@]4(C)[C@H]3[C@@H](O)C[C@@]12C [Deflazacort] — higher, 13.1
